Assay results taken from PubChem BioAssay (NCATS).
Records with an inconclusive call do not appear. The source made the active and inactive calls. The call rests on the fitted dose curve; in most records, active means well fitted curve in the direction sought with a large enough effect; inconclusive means small, poorly fitted or top-dose-only effect, or another doubt; inactive means no such curve, though single readings can be large; an effect the other way counts as inactive or inconclusive.

Biological target: ATP-dependent DNA helicase Q1 (Homo sapiens) (UniProt P46063)
Sequence (P46063 whole entry, looked up): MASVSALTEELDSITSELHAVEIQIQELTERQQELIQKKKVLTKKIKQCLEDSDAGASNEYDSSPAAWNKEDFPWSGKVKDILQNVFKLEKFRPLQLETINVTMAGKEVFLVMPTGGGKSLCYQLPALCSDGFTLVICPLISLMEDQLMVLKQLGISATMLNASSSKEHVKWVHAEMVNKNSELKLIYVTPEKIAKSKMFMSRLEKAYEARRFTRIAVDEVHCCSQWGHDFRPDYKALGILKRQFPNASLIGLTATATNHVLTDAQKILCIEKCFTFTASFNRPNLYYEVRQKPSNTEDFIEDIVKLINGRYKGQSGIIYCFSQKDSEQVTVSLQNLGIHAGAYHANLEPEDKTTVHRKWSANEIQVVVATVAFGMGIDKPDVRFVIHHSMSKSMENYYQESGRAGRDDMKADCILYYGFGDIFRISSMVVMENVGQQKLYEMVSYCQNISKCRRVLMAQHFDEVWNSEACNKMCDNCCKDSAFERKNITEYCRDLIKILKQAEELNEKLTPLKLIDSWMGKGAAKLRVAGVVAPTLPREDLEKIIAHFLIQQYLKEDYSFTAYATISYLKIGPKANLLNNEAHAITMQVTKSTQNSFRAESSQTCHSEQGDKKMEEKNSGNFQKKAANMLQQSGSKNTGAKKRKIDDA
Assay: qHTS Validation Assay for Inhibitors of RecQ-Like Dna Helicase 1 (RECQ1) (AID 2353);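 further: plate controls were DMSO vehicle for no effect and enzyme-free control for full effect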
Details: recombinant RECQ1 helicase DNA unwinding assay; series mostly up to 25.6 µM; activity change, negative = inhibition: at the top concentration
How it was run: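 RECQ1T1 50 nM; forked duplex (20 bp + 30-nt ss tails) 200 nM, ATP 2 mM final; pH 8.0, 2 mM MgCl2, 2.5 ug/ml poly(dI-dC); 15 min compound preincubation; discontinuous kinetic read over 2 h at RT.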
With `CCCCCCCCCCCCCCCCCC(=O)NCC(COP(=O)([O-])OCC[N+](C)(C)C)OCC` (configuration not stated) the “activity change, negative = inhibition” value was 0.0884% (inactive).
For `CC(C)(C=O)Cc1cc(C(C)(C)C)c(O)c(C(C)(C)C)c1`, the “activity change, negative = inhibition” value was -7.9% (inactive).
In the case of `CCCCCCCCCCCCCCCCCCNC(=O)OCC(COP(=O)([O-])OCC[n+]1ccsc1)OC` (configuration not stated), the “activity change, negative = inhibition” value is reported as -3.28% (inactive).
In the case of `CCCCCC(O)c1cccc(OCc2ccc3ccccc3n2)c1` (configuration not stated), the “activity change, negative = inhibition” value is reported as -6.04% (inactive).
With `O=c1[nH]c2ccccc2n1CCCN1CCN(C(c2ccccc2)c2ccccc2)CC1` the “activity change, negative = inhibition” value was -2.02% (inactive).
In the case of `CNCC[C@H](Oc1ccc(C(F)(F)F)cc1)c1ccccc1`, the “activity change, negative = inhibition” value is reported as -9.87% (inactive).
For `O=C(O)c1cc([N+](=O)[O-])ccc1NCCCc1ccccc1`, the “activity change, negative = inhibition” value was 0.363% (inactive).

Tested on: not listed separately
Assay: Cytometric Cell-Based qHTS for Inhibitors of the mTORC1 Signaling Pathway in MEF (Tsc2-/-, p53-/-) Cells (AID 2660);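 further: percent of cells above a phospho-rpS6 to PI ratio cutoff in each well; plate controls were DMSO for no effect and rapamycin for full effect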
Details: mTORC1 pathway cytometry; series mostly up to 38.3 µM; activity change, negative = inhibition: at the top concentration
How it was run: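 Tsc2-/-, p53-/- MEFs (empty vector) exposed to compound 24 h at 37 C, fixed, stained with Alexa-488 anti-phospho-rpS6 Ser235/236 and propidium iodide. Acumen laser scanning; phospho-S6/PI ratio thresholded against 7.5 nM rapamycin, reported as % positive cells.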
With `COc1ccccc1N1CCN(CCN(C(=O)c2ccc(I)cc2)c2ccccn2)CC1` the “activity change, negative = inhibition” value was -4.94% (inactive).
In the case of `Cc1cc(NC2CCCCC2)nc(-n2nc(C)cc2C)n1`, the “activity change, negative = inhibition” value is reported as 8.81% (inactive).
For `CCCCCCCCCCCCCCCCCC(=O)NCC(COP(=O)([O-])OCC[N+](C)(C)C)OCC` (configuration not stated), the “activity change, negative = inhibition” value was -19.8% (inactive).
For `Nc1ncnc2c1c(I)cn2[C@@H]1C[C@H](N)[C@@H](O)[C@H]1O`, the “activity change, negative = inhibition” value was -12.9% (inactive).
In the case of `O=C1NC(=O)/C(=C/c2ccc(-c3ccc(F)cc3O)o2)S1`, the “activity change, negative = inhibition” value is reported as -0.184% (inactive).
With `CC(C)(C=O)Cc1cc(C(C)(C)C)c(O)c(C(C)(C)C)c1` the “activity change, negative = inhibition” value was 7.16% (inactive).
With `CC(C)ON([C@@H](C(=O)NO)C(C)C)S(=O)(=O)c1ccc(-c2ccccc2)cc1` the “activity change, negative = inhibition” value was -20.5% (inactive).
With `Nc1ncnc2c1ncn2[C@@H]1O[C@H](COP(=O)(O)OP(=O)(O)OP(=O)(O)OP(=O)(O)OC[C@@H]2O[C@H](n3cnc4c(N)ncnc43)[C@@H](O)[C@H]2O)[C@@H](O)[C@H]1O` the “activity change, negative = inhibition” value was -5.19% (inactive).
With `Clc1ccc(N2CCN(Cc3cc4ccccn4n3)CC2)cc1` the “activity change, negative = inhibition” value was 4% (inactive).
For `Cc1nc2sccn2c(=O)c1CCN1CCC(=C(c2ccccc2)c2ccc(F)cc2)CC1`, the “activity change, negative = inhibition” value was 0.781% (inactive).
In the case of `CNC(=O)[C@H]1O[C@@H](n2cnc3c(NCc4ccc(N)cc4)ncnc32)[C@H](O)[C@@H]1O`, the “activity change, negative = inhibition” value is reported as 1.2% (inactive).
With `CSc1ccccc1N1CCN(CCCCCC(=O)NC2CCCc3ccccc32)CC1` (configuration not stated) the “activity change, negative = inhibition” value was -6.07% (inactive).
With `C#C[C@]1(O)CC[C@H]2[C@@H]3CCC4=Cc5oncc5CC4(C)[C@H]3CCC21C` (some centres not stated) the “activity change, negative = inhibition” value was -4.22% (inactive).
In the case of `O=C(c1ccc(OCCCc2cnc[nH]2)cc1)C1CC1`, the “activity change, negative = inhibition” value is reported as -1.83% (inactive).
With `CNC(=O)[C@H]1O[C@@H](n2cnc3c(NCc4cccc(I)c4)ncnc32)[C@H](O)[C@@H]1O` the “activity change, negative = inhibition” value was 4.17% (inactive).
With `O=C(c1ccc(Cl)cc1)N1CCN(c2ccc([N+](=O)[O-])c3ncccc23)CC1` the “activity change, negative = inhibition” value was 0.417% (inactive).
In the case of `O=P(O)(O)C(Cl)(Cl)P(=O)(O)O`, the “activity change, negative = inhibition” value is reported as -7.17% (inactive).
With `Nc1nc(Nc2ccccc2)nc2c1ncn2[C@@H]1O[C@H](CO)[C@@H](O)[C@H]1O` the “activity change, negative = inhibition” value was -0.677% (inactive).
With `C=CC(=O)c1ccc(CCCCCC)cc1` the “activity change, negative = inhibition” value was 5.2% (inactive).
For `C[N+]1(C)CCC(OC(=O)C(c2ccccc2)c2ccccc2)CC1`, the “activity change, negative = inhibition” value was 12.3% (inactive).
For `CCCCCCCCc1ccc(-c2ccc(C(=O)O)cc2)cc1`, the “activity change, negative = inhibition” value was 4.31% (inactive).
In the case of `CCc1c(C(=O)NCCc2ccc(N3CCCCC3)cc2)[nH]c2ccc(Cl)cc12`, the “activity change, negative = inhibition” value is reported as 1.36% (inactive).
For `O=C(O)CC1CC(c2ccccc2)=NO1` (configuration not stated), the “activity change, negative = inhibition” value was 4% (inactive).
In the case of `Nc1nc(Cl)nc2c1ncn2[C@@H]1O[C@H](COP(=O)(O)OP(=O)(O)OP(=O)(O)O)[C@@H](O)[C@H]1O`, the “activity change, negative = inhibition” value is reported as 5.32% (inactive).
For `Cn1cc(C2=C(c3ccc(Cl)cc3Cl)C(=O)NC2=O)c2ccccc21`, the “activity change, negative = inhibition” value was 5.97% (inactive).
With `Cc1cc2c(cc1Cl)N(C(=O)Nc1ccc(Oc3cccnc3C)nc1)CC2` the “activity change, negative = inhibition” value was 4.29% (inactive).
In the case of `C[N+](C)(C)CCOP(=O)(O)OP(=O)([O-])OC[C@H]1O[C@@H](n2ccc(N)nc2=O)[C@H](O)[C@@H]1O`, the “activity change, negative = inhibition” value is reported as 2.18% (inactive).
In the case of `Cc1ccc(S(=O)(=O)/C=C/C#N)cc1`, the “activity change, negative = inhibition” value is reported as -23.5% (inactive).
With `NC(=S)NCCC[C@H](N)C(=O)O` the “activity change, negative = inhibition” value was 8.54% (inactive).
For `O=C(O)c1cc([N+](=O)[O-])ccc1NCCCc1ccccc1`, the “activity change, negative = inhibition” value was 0.373% (inactive).
In the case of `NC[C@H]1O[C@@H](n2cnc3c(N)ncnc32)[C@H](O)[C@@H]1O`, the “activity change, negative = inhibition” value is reported as 8.88% (inactive).
With `N.N.N.N.N.N.N.N.N.N.N.N.N.N.O.O.[Ru+4].[Ru+5].[Ru+5]` the “activity change, negative = inhibition” value was 6.52% (inactive).
In the case of `O=C(CCCCCN1CCN(c2ccccc2-c2ccccc2)CC1)NC1CCCc2ccccc21` (configuration not stated), the “activity change, negative = inhibition” value is reported as -21.9% (inactive).
For `C=CC(C)=C[C@@]1(C)SC(=O)C(C)=C1O`, the “activity change, negative = inhibition” value was 3.15% (inactive).

Tested on: not listed separately
Assay: High Content Imaging Cell-Based qHTS for Inhibitors of the mTORC1 Signaling Pathway in MEF (Tsc2-/-, p53-/-) Cells (AID 2666);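 further: percent of cells scored positive for phospho-rpS6 Ser235/236 immunostaining by imaging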
Details: series mostly up to 38.3 µM; outcome: at the top concentration
How it was run: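 Inhibition of rpS6 phosphorylation is measured by immunofluorescence imaging in empty-vector Tsc2-/-, p53-/- mouse embryonic fibroblasts after 24 hrs compound exposure at 37 degree Celsius. Results are reported as % positive cells per well.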
In the case of `COc1ccccc1N1CCN(CCN(C(=O)c2ccc(I)cc2)c2ccccn2)CC1`, the “outcome” value is reported as “inactive”.
With `Cc1cc(NC2CCCCC2)nc(-n2nc(C)cc2C)n1` the “outcome” value was “inactive”.
For `CCCCCCCCCCCCCCCCCC(=O)NCC(COP(=O)([O-])OCC[N+](C)(C)C)OCC` (configuration not stated), the “outcome” value was “inactive”.
With `Nc1ncnc2c1c(I)cn2[C@@H]1C[C@H](N)[C@@H](O)[C@H]1O` the “outcome” value was “inactive”.
For `O=C1NC(=O)/C(=C/c2ccc(-c3ccc(F)cc3O)o2)S1`, the “outcome” value was “inactive”.
In the case of `CC(C)(C=O)Cc1cc(C(C)(C)C)c(O)c(C(C)(C)C)c1`, the “outcome” value is reported as “inactive”.
For `CC(C)ON([C@@H](C(=O)NO)C(C)C)S(=O)(=O)c1ccc(-c2ccccc2)cc1`, the “outcome” value was “inactive”.
In the case of `Nc1ncnc2c1ncn2[C@@H]1O[C@H](COP(=O)(O)OP(=O)(O)OP(=O)(O)OP(=O)(O)OC[C@@H]2O[C@H](n3cnc4c(N)ncnc43)[C@@H](O)[C@H]2O)[C@@H](O)[C@H]1O`, the “outcome” value is reported as “inactive”.
For `Clc1ccc(N2CCN(Cc3cc4ccccn4n3)CC2)cc1`, the “outcome” value was “inactive”.
With `Cc1nc2sccn2c(=O)c1CCN1CCC(=C(c2ccccc2)c2ccc(F)cc2)CC1` the “outcome” value was “inactive”.
For `CNC(=O)[C@H]1O[C@@H](n2cnc3c(NCc4ccc(N)cc4)ncnc32)[C@H](O)[C@@H]1O`, the “outcome” value was “inactive”.
With `CSc1ccccc1N1CCN(CCCCCC(=O)NC2CCCc3ccccc32)CC1` (configuration not stated) the “outcome” value was “inactive”.
With `C#C[C@]1(O)CC[C@H]2[C@@H]3CCC4=Cc5oncc5CC4(C)[C@H]3CCC21C` (some centres not stated) the “outcome” value was “inactive”.
With `O=C(c1ccc(OCCCc2cnc[nH]2)cc1)C1CC1` the “outcome” value was “inactive”.
In the case of `CNC(=O)[C@H]1O[C@@H](n2cnc3c(NCc4cccc(I)c4)ncnc32)[C@H](O)[C@@H]1O`, the “outcome” value is reported as “inactive”.
In the case of `O=C(c1ccc(Cl)cc1)N1CCN(c2ccc([N+](=O)[O-])c3ncccc23)CC1`, the “outcome” value is reported as “inactive”.
For `O=P(O)(O)C(Cl)(Cl)P(=O)(O)O`, the “outcome” value was “inactive”.
For `CCCCCC(O)c1cccc(OCc2ccc3ccccc3n2)c1` (configuration not stated), the “outcome” value was “inactive”.
With `Nc1nc(Nc2ccccc2)nc2c1ncn2[C@@H]1O[C@H](CO)[C@@H](O)[C@H]1O` the “outcome” value was “inactive”.
With `C=CC(=O)c1ccc(CCCCCC)cc1` the “outcome” value was “inactive”.
With `C[N+]1(C)CCC(OC(=O)C(c2ccccc2)c2ccccc2)CC1` the “outcome” value was “inactive”.
With `CCCCCCCCc1ccc(-c2ccc(C(=O)O)cc2)cc1` the “outcome” value was “inactive”.
With `CCc1c(C(=O)NCCc2ccc(N3CCCCC3)cc2)[nH]c2ccc(Cl)cc12` the “outcome” value was “inactive”.
With `CNCC[C@H](Oc1ccc(C(F)(F)F)cc1)c1ccccc1` the “outcome” value was “inactive”.
For `O=C(O)CC1CC(c2ccccc2)=NO1` (configuration not stated), the “outcome” value was “inactive”.
In the case of `Nc1nc(Cl)nc2c1ncn2[C@@H]1O[C@H](COP(=O)(O)OP(=O)(O)OP(=O)(O)O)[C@@H](O)[C@H]1O`, the “outcome” value is reported as “inactive”.
In the case of `Cn1cc(C2=C(c3ccc(Cl)cc3Cl)C(=O)NC2=O)c2ccccc21`, the “outcome” value is reported as “inactive”.
For `Cc1cc2c(cc1Cl)N(C(=O)Nc1ccc(Oc3cccnc3C)nc1)CC2`, the “outcome” value was “inactive”.
For `C[N+](C)(C)CCOP(=O)(O)OP(=O)([O-])OC[C@H]1O[C@@H](n2ccc(N)nc2=O)[C@H](O)[C@@H]1O`, the “outcome” value was “inactive”.
For `Cc1ccc(S(=O)(=O)/C=C/C#N)cc1`, the “outcome” value was “inactive”.
In the case of `NC(=S)NCCC[C@H](N)C(=O)O`, the “outcome” value is reported as “inactive”.
With `O=C(O)c1cc([N+](=O)[O-])ccc1NCCCc1ccccc1` the “outcome” value was “inactive”.
In the case of `NC[C@H]1O[C@@H](n2cnc3c(N)ncnc32)[C@H](O)[C@@H]1O`, the “outcome” value is reported as “inactive”.
For `N.N.N.N.N.N.N.N.N.N.N.N.N.N.O.O.[Ru+4].[Ru+5].[Ru+5]`, the “outcome” value was “inactive”.
For `O=C(CCCCCN1CCN(c2ccccc2-c2ccccc2)CC1)NC1CCCc2ccccc21` (configuration not stated), the “outcome” value was “inactive”.
With `C=CC(C)=C[C@@]1(C)SC(=O)C(C)=C1O` the “outcome” value was “inactive”.
